Holding throughout (test): yeast three-hybrid, YBZ-1, SC-Leu-His + 0.5 mM 3-AT, 4 days
Holding throughout (details): tags: N-Gal4 AD-HA kept; label: inside an RPR1-promoter hybrid RNA with tandem MS2 sites; ssRNA

The target in assay [1] is PUM1 PUF domain R1-KWC (Homo sapiens, UniProt Q14671 828-1176, S863K;R864W;Q867C). Summed up: (§1)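 The interaction score is the logarithmic change in variant frequency from input to selection. It uses log2, with a pseudocount of 1 for absent variants, and frequencies came from PCR-amplified, Illumina-sequenced repeat regions. The libraries were Pumilio-1 PUF domains randomized at the three base-contacting residues per repeat, co-expressed with matching RNA elements in strain YBZ-1 (LexA–MS2 coat fusion, HIS3 reporter). Plating lasted four days on SC-Leu (input) or SC-Leu-His + 0.5 mM 3-AT (selection).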

Assay [2] addresses PUM1 PUF domain R1-MWR (Homo sapiens, UniProt Q14671 828-1176, S863M;R864W;Q867R). Summed up:
as §1

Assay [3] deals with PUM1 PUF domain R4-MNA (Homo sapiens, UniProt Q14671 828-1176, N971M;H972N;Q975A). In a few lines: as §1
Assay [4] concerns the target T1, PUM1 PUF domain R6-YRI (Homo sapiens, UniProt Q14671 828-1176, N1043Y;Y1044R;Q1047I).
T1 sequence: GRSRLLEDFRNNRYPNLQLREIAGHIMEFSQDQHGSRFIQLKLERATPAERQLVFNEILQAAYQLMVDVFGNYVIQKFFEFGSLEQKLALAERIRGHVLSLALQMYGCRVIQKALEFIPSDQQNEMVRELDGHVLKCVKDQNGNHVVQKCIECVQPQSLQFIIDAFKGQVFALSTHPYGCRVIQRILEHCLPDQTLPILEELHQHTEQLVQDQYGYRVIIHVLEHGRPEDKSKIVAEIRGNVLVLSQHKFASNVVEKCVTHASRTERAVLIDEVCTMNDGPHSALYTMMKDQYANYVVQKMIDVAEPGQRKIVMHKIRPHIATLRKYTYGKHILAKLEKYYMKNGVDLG
Summed up: as §1

Assay [5] has as its target T2, PUM1 PUF domain R6-KWG (Homo sapiens, UniProt Q14671 828-1176, N1043K;Y1044W;Q1047G).
T2 sequence: T1 sequence with Y216K, R217W, I220G
Summed up: as §1

Assay [6] deals with PUM1 PUF domain R1-RFC (Homo sapiens, UniProt Q14671 828-1176, S863R;R864F;Q867C). In a few lines: as §1
The target of assay [7] is T3, PUM1 PUF domain R6-SYR (Homo sapiens, UniProt Q14671 828-1176, N1043S;Q1047R).
T3 sequence: T1 sequence with Y216S, R217Y, I220R
In a few lines: as §1

The target in assay [8] is PUM1 PUF domain R5-RRA (Homo sapiens, UniProt Q14671 828-1176, C1007R;Q1011A). Summed up: as §1
Assay [9] deals with PUM1 PUF domain R5-LFS (Homo sapiens, UniProt Q14671 828-1176, C1007L;R1008F;Q1011S). In a few lines:
as §1

Assay [10] deals with PUM1 PUF domain R2-KRA (Homo sapiens, UniProt Q14671 828-1176, N899K;Y900R;Q903A). In a few lines: as §1
In assay [11] the target is PUM1 PUF domain R8-QYG (Homo sapiens, UniProt Q14671 828-1176, N1122Q;Q1126G). Summed up:
as §1

In assay [12] the target is PUM1 PUF domain R5-MRD (Homo sapiens, UniProt Q14671 828-1176, C1007M;Q1011D). Summed up: as §1
For assay [13], the target named is PUM1 PUF domain R5-LYL (Homo sapiens, UniProt Q14671 828-1176, C1007L;R1008Y;Q1011L). Summed up: as §1
Assay [14] concerns the target PUM1 PUF domain R2-LWL (Homo sapiens, UniProt Q14671 828-1176, N899L;Y900W;Q903L). In a few lines:
as §1

The target of assay [15] is PUM1 PUF domain R5-STR (Homo sapiens, UniProt Q14671 828-1176, C1007S;R1008T;Q1011R). In a few lines: as §1
Assay [16] has as its target PUM1 PUF domain R5-AFF (Homo sapiens, UniProt Q14671 828-1176, C1007A;R1008F;Q1011F). In a few lines: as §1
In assay [17] the target is PUM1 PUF domain R3-FRA (Homo sapiens, UniProt Q14671 828-1176, C935F;Q939A). In a few lines: as §1
The target in assay [18] is PUM1 PUF domain R3-PHL (Homo sapiens, UniProt Q14671 828-1176, C935P;R936H;Q939L). Summed up:
as §1

Assay [19] deals with PUM1 PUF domain R5-TGR (Homo sapiens, UniProt Q14671 828-1176, C1007T;R1008G;Q1011R). In a few lines: as §1
The target in assay [20] is PUM1 PUF domain R5-KRN (Homo sapiens, UniProt Q14671 828-1176, C1007K;Q1011N). In a few lines:
as §1

Where a chain is given by its changes, count along the chain named.

As to “GGCUAGAACUAGUGGAUCCCCCGGCGCCCGGCGGCUCGAGCCCGGGUAAGUGUAAAUUGUCUGCAUGCCGCCGGGCGCCAUGCCUGCAGGUCGACUCUAGAAAACAUG”, the binding signal in assay [1] is 3.86 log2 enrichment (interaction score); in [2], 3.06 log2 enrichment (interaction score).

Consider “GGCUAGAACUAGUGGAUCCCCCGGCGCCCGGCGGCUCGAGCCCGGGUAAGUGUAUAUAGUCUGCAUGCCGCCGGGCGCCAUGCCUGCAGGUCGACUCUAGAAAACAUG”, for which the binding signal in assay [3] was 4.12 log2 enrichment (interaction score).

For “GGCUAGAACUAGUGGAUCCCCCGGCGCCCGGCGGCUCGAGCCCGGGUAAGUGAAAAUAGUCUGCAUGCCGCCGGGCGCCAUGCCUGCAGGUCGACUCUAGAAAACAUG”, the binding signal in [4] was 3.61 log2 enrichment (interaction score); in [5], 5.8 log2 enrichment (interaction score).

Regarding “GGCUAGAACUAGUGGAUCCCCCGGCGCCCGGCGGCUCGAGCCCGGGUAAGUGUAAAUCGUCUGCAUGCCGCCGGGCGCCAUGCCUGCAGGUCGACUCUAGAAAACAUG”, the binding signal in assay [6] was 3.46 log2 enrichment (interaction score); in assay [2], 3.03 log2 enrichment (interaction score).

Regarding “GGCUAGAACUAGUGGAUCCCCCGGCGCCCGGCGGCUCGAGCCCGGGUAAGUGCAAAUAGUCUGCAUGCCGCCGGGCGCCAUGCCUGCAGGUCGACUCUAGAAAACAUG”, the binding signal in assay [7] was 6.87 log2 enrichment (interaction score).

On to “GGCUAGAACUAGUGGAUCCCCCGGCGCCCGGCGGCUCGAGCCCGGGUAAGUGUGAAUAGUCUGCAUGCCGCCGGGCGCCAUGCCUGCAGGUCGACUCUAGAAAACAUG”, for which the binding signal in assay [8] was 1.09 log2 enrichment (interaction score); in assay [9] it was 1.48 log2 enrichment (interaction score).

In the case of “GGCUAGAACUAGUGGAUCCCCCGGCGCCCGGCGGCUCGAGCCCGGGUAAGUGUAAAGAGUCUGCAUGCCGCCGGGCGCCAUGCCUGCAGGUCGACUCUAGAAAACAUG”, in [10], the binding signal is 4.63 log2 enrichment (interaction score).

As for “GGCUAGAACUAGUGGAUCCCCCGGCGCCCGGCGGCUCGAGCCCGGGUAAGCGUAAAUAGUCUGCAUGCCGCCGGGCGCCAUGCCUGCAGGUCGACUCUAGAAAACAUG”, the binding signal in [11] was 3.1 log2 enrichment (interaction score).

On to “GGCUAGAACUAGUGGAUCCCCCGGCGCCCGGCGGCUCGAGCCCGGGUAAGUGUAAAUAGUCUGCAUGCCGCCGGGCGCCAUGCCUGCAGGUCGACUCUAGAAAACAUG”, for which the binding signal in assay [12] was 2.65 log2 enrichment (interaction score); in assay [8], 1.06 log2 enrichment (interaction score); in [9], 2.29 log2 enrichment (interaction score); in assay [7], 6.46 log2 enrichment (interaction score); in assay [13], 2.85 log2 enrichment (interaction score); in assay [14], 1.87 log2 enrichment (interaction score). In addition, the binding signal in assay [11] was 3.24 log2 enrichment (interaction score); in [15], 1.08 log2 enrichment (interaction score); in assay [16] it was 2.83 log2 enrichment (interaction score).

Regarding “GGCUAGAACUAGUGGAUCCCCCGGCGCCCGGCGGCUCGAGCCCGGGUAAGUGUAAUUAGUCUGCAUGCCGCCGGGCGCCAUGCCUGCAGGUCGACUCUAGAAAACAUG”, the binding signal was 1.3 log2 enrichment (interaction score) in assay [17] and 4.16 log2 enrichment (interaction score) in assay [18].

As for “GGCUAGAACUAGUGGAUCCCCCGGCGCCCGGCGGCUCGAGCCCGGGUAAGUGUAAGUAGUCUGCAUGCCGCCGGGCGCCAUGCCUGCAGGUCGACUCUAGAAAACAUG”, in assay [17], the binding signal was 5.49 log2 enrichment (interaction score).

For “GGCUAGAACUAGUGGAUCCCCCGGCGCCCGGCGGCUCGAGCCCGGGUAAGUGUAAAAAGUCUGCAUGCCGCCGGGCGCCAUGCCUGCAGGUCGACUCUAGAAAACAUG”, in assay [14], the binding signal was 6.07 log2 enrichment (interaction score).

Consider “GGCUAGAACUAGUGGAUCCCCCGGCGCCCGGCGGCUCGAGCCCGGGUAAGUGUUAAUAGUCUGCAUGCCGCCGGGCGCCAUGCCUGCAGGUCGACUCUAGAAAACAUG”, for which the figures for the binding signal in [12] and in assay [9] were 2.48 log2 enrichment (interaction score) and 1.78 log2 enrichment (interaction score), respectively.

As to “GGCUAGAACUAGUGGAUCCCCCGGCGCCCGGCGGCUCGAGCCCGGGUAAGUGUCAAUAGUCUGCAUGCCGCCGGGCGCCAUGCCUGCAGGUCGACUCUAGAAAACAUG”, the binding signal is 5.8 log2 enrichment (interaction score) in [19], 4.67 log2 enrichment (interaction score) in assay [8], 4.24 log2 enrichment (interaction score) in assay [20] and 5.88 log2 enrichment (interaction score) in [15].

Source of the values: publication PMC8384837, “Expanding the binding specificity for RNA recognition by a PUF domain”.
